CYP2C9 inh: human CYP2C9 inhibition. actives 20% (n = 96,000). P11712. inhibition, % at 5 µM. CYP2C9 Supersomes, luciferin-H conversion, luminescence;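 active = blocking of liver enzyme CYP2C9 beyond about 50% at 5 µM, limit read from the data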
Measles CPE: protection of cells from measles virus; Measles virus-infected cells, CPE protection, absorbance; protection (pct of control), % at 4 µM; actives 1.5% (n = 140,000); AID 841; in the data active = protection mostly above about 24%, no sharp cut-off; inactive = mostly below about 26%
CYP2C9 act: activators of human CYP2C9. actives 1.4% (n = 96,000). P11712. recombinant CYP2C9, luciferin-H conversion, luminescence; stronger effect = higher value; factor 1 = untreated enzyme, 0 = blocked. activation factor at 5 µM;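 active = activation factor of 2 or more for CYP2C9 at a 5 µM dose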;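 also: 0 = sulfaphenazole-blocked wells and 1 = vehicle-only wells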
CYP2C19 inh: blocks human cytochrome P450 2C19; CYP2C19 Supersomes, luciferin-H EGE luminescence, 30 min; inhibition, % at 5 µM; AID 778; actives 21% (n = 96,000); P33261;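 active = CYP2C19 inhibition above a set limit at 5 µM in the primary screen, cut at about 50% in these data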;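 also: plate controls were negative control wells for no effect and 2.5 mM tranylcypromine positive control for full effect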
Target sequence (P33261 whole entry, looked up): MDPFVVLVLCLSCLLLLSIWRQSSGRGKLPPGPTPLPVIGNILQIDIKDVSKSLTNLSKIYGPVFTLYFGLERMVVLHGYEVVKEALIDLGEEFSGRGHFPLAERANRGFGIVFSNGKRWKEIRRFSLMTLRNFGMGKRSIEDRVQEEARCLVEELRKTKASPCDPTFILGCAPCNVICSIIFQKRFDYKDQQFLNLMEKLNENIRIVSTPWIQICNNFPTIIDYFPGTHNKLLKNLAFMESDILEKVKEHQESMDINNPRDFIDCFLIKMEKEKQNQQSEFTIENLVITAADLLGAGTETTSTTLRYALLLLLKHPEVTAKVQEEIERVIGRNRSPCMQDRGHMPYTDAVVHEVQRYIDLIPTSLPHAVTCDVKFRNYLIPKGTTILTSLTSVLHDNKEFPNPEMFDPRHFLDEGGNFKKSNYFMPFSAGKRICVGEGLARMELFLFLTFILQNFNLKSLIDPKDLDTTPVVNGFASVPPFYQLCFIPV
CYP2C19 act: increases human CYP2C19 enzyme activity; P33261; recombinant CYP2C19, luciferin-H EGE luminescence; stronger effect = higher value; 0 = fully inhibited enzyme, 1 = untreated enzyme; activation factor at 5 µM; 96,000 tested, under 10 active;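 active = activation factor of at least 2 at 5 µM in the primary screen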;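 also: 0 = wells with 2.5 mM tranylcypromine and 1 = vehicle-only wells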
Starred values were filed as active, the others as inactive; x = no result shown. The list is not random: actives were taken first. Their share in the collection is about 22%.

SMILES	CYP2C9 inh	Measles CPE	CYP2C9 act	CYP2C19 inh	CYP2C19 act
Cc1ccc(-c2nnc(SCC(=O)Nc3ccccc3F)o2)cc1	37	9	0.6	24	0.8
CN(C)S(=O)(=O)c1ccc(NC(=O)N2CCN(c3ccccc3Cl)CC2)cc1	-5	23	1	-1	1
CCCCSc1nnc(-c2cc(Br)ccc2N)c(=O)[nH]1	48	5	0.5	7	0.9
Cc1ccc(C)c(N2CCN(C(=O)CC3Sc4ccccc4NC3=O)CC2)c1 (centres undefined)	51*	12	0.5	71*	0.3
COC(=O)c1ccc(CNC(=O)COc2ccccc2Br)o1	2	32	1	71*	0.3
Cc1ccc2nc(NC(=O)C3CCCN(S(=O)(=O)c4cccnc4)C3)sc2c1 (centres undefined)	13	2	0.9	-14	1.1
Cc1cccc(-n2c(N)cc(=O)nc2SCC(=O)Nc2nnc(C)s2)c1	1	5	1	-39	1.4
O=c1oc2ccccc2c(NCc2ccccc2)c1[N+](=O)[O-]	x	-1	x	x	x
Clc1ccc2c(c1)C(c1cccs1)=NNC(c1cccnc1)=N2	68*	15	0.3	29	0.7
Cc1cccc(NCc2nc3ccccc3n2Cc2ccccc2)c1	96*	9	0	96*	0
Cn1cc(CN2CCN(c3ccccc3)CC2)c2ccccc21	-75	4	1.7	34	0.7
Cc1ccc(C2CC(C(F)(F)F)n3ncc(C(=O)NCc4ccco4)c3N2)cc1 (centres undefined)	25	28	0.7	26	0.7
COc1ccc(C(O)CNc2ccc(C)cc2)cc1 (centres undefined)	16	30	0.8	92*	0.1
NC(=O)c1cc(Cc2ccccc2)sc1NC(=O)c1ccco1	56*	13	0.4	17	0.8
CCCc1cc(=O)[nH]c(SCC(=O)N2CCN(S(=O)(=O)c3ccc(C)cc3)C2)n1	13	7	0.9	12	0.9
COc1ccc(NC(=O)N2CCn3c2nc2ccccc23)cc1	71*	5	0.3	49	0.5
O=C1CC(c2ccco2)Cc2nc(Nc3ccc(F)cc3)ncc21 (centres undefined)	59*	2	0.4	56*	0.4
COc1ccc(C2c3c(oc4ccccc4c3=O)C(=O)N2c2ccc(C)cn2)cc1OC (centres undefined)	26	8	0.7	14	0.9
COC(=O)C(Sc1nc(C)cc(C)c1C#N)c1ccccc1 (centres undefined)	46	29	0.5	54*	0.5
COc1ccc(CN(C#N)c2nc(SC)nc(N(C)C)n2)cc1	-40	7	1.4	89*	0.1
CN(C(=O)COC(=O)c1cc(NS(=O)(=O)c2cc([N+](=O)[O-])ccc2Cl)ccc1O)C1CCCCC1	x	5	x	x	x
Cc1cn(S(=O)(=O)c2ccc(Br)c3ccccc23)cn1	-2	26	1	27	0.7
CCNC(=O)NC(=O)C(C)On1nnc2ccc(S(=O)(=O)N(CC)CC)cc21 (centres undefined)	x	5	x	x	x
CN(C)CCNCc1ccccc1OC1CCCC1	-17	1	1.2	-17	1.2
Cc1ccc(C)c(NC(=O)CSc2nnc(-c3ccncc3)n2N)c1	92*	10	0.1	60*	0.4
SMILES	CYP2C9 inh	Measles CPE	CYP2C9 act	CYP2C19 inh	CYP2C19 act
CSC(=NC#N)N1CCN(c2cccc(Cl)c2)CC1	33	23	0.7	95*	0
Cc1cc(C)c(C(=O)CC2(O)C(=O)Nc3ccccc32)cc1C (centres undefined)	28	7	0.7	92*	0.1
O=C(N/N=C/C(Br)=C\c1ccccc1)c1ccc2nc[nH]c2c1	x	7	x	x	x
COC(=O)c1c(C)nc2ccccc2c1-c1ccccc1	34	7	0.7	25	0.7
COc1ccc(OC)c(CN2CCN(C(=O)c3cccs3)CC2)c1	70*	3	0.3	91*	0.1
Cc1ccc(CN(C(=O)c2ccco2)C(C(=O)NC2CCCC2)c2ccc(N3CCOCC3)cc2)cc1 (centres undefined)	x	17	x	x	x
CC1CCc2nc(NC(=O)CN3CCN(c4ccccc4)CC3)sc2C1 (centres undefined)	8	4	0.9	8	0.9
COc1ccccc1CNC(=O)C1CCN(S(=O)(=O)N2CCCCC2)CC1	-116	8	2.2*	19	0.8
Fc1ccc(Cn2c(SCc3ccc(F)c(F)c3)nnc2C(F)(F)F)cc1	57*	38	0.4	67*	0.3
CCOC(=O)c1sc(NC(=O)c2cc(-c3ccccc3C)nc3ccccc23)c(C#N)c1C	55*	4	0.5	4	1
CN=C(Nc1cc(Cl)ccc1Cl)SC1CC(=O)N(c2ccc(C(=O)OC)cc2)C1=O (centres undefined)	100*	7	0	92*	0.1
O=c1c(-c2ccnn2-c2cccc(Cl)c2)cnc2n1CCS2	46	18	0.5	91*	0.1
C1CCCN(CCCCN2CCCCCC2)CC1	8	16	0.9	-3	1
COc1ccc(C(=O)c2c(C(F)(F)F)oc3c2C(=O)c2ccccc2C3=O)cc1OC	43	10	0.6	67*	0.3
Cc1nn(CC#N)c(=O)n1-c1ccc(F)cc1	0	6	1	2	1
CSc1nc2nc(-c3ccccc3)cc(C(F)(F)F)n2n1	31	3	0.7	15	0.9
NCCc1nnc(SCC(N)=O)o1	-4	x	1	-5	1
CC(c1nnnn1C(C)(C)C)N(Cc1cccnc1)Cc1ccccc1Cl (centres undefined)	57*	5	0.4	99*	0
O=C(COC(=O)c1ccc(S(=O)(=O)Nc2ccccc2)cc1)NCc1ccco1	75*	5	0.2	42	0.6
O=C(NC1CCCCC1)/C(=N\O)c1ccccn1	-2	10	1	4	1
CCCCCCC1CC(CSC(=N)N)OC1=O (centres undefined)	3	17	1	79*	0.2
Cc1ccc(OC(C)C(=O)Nc2ccc(C)c(S(=O)(=O)Nc3ccc(C)cc3C)c2)cc1 (centres undefined)	x	9	x	x	x
N#Cc1nc(COc2ccccc2Cl)oc1NCc1ccc(F)cc1	19	4	0.8	4	1
O=S(=O)(Nc1cc(C(F)(F)F)ccc1N1CCOCC1)c1ccc2ccccc2c1	x	7	x	x	x
CSc1nncn1/N=C/c1cc(Cl)ccc1F	18	x	0.8	11	0.9
COc1ccc(-c2nnc(SCc3c(C)noc3C)n2N)cc1OC	26	3	0.7	23	0.8
COc1ccc2[nH]c(C)c(CCN(Cc3cccs3)C(=S)Nc3cccc(F)c3)c2c1	98*	4	0	78*	0.2
CCN(Cc1ccccc1)S(=O)(=O)c1ccc(C(=O)Nc2nnc(C3CC3)o2)cc1	88*	4	0.1	2	1
